Compounds without any hit were thinned out: in the full panel of roughly 83,000, 20% have a hit.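 A percent growth of 40 corresponds to 60% growth inhibition; 0 means no net growth; -100 means all cells died. Active threshold: below 10.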 Activity calls are given as the source filed them.
Each compound was assayed on OVCAR-5 ovarian (assay: NCI-60 one-dose screen, 48 h (100 = growth as untreated, 0 = no growth, -100 = all killed)). Conditions: 10 µM unless noted.
Method: Growth inhibition of the OVCAR-5 human tumor cell line is measured as a screen for anti-cancer activity. Cells are grown in 96 well plates and exposed to the test compound for 48 hours. Compounds are tested at a single concentration, which is 10^-5 M for most compounds. The reported endpoint is percent growth (GI% or GIPRCNT), where numbers from 0 - 100% represent growth inhibition, and numbers from -100% - 0 represent cell death. For example, a value of 40 represents 60% growth inhibition. A value of 0 means no net growth occurred over the course of the experiment. A value of -40 indicates 40% of cells at the beginning of the experiment died by the end of the experiment. A value of -100 means all cells are dead at the end of the experiment.
NCI-60 Human Tumor Cell Lines Screen was performed using the standard one-dose NCI protocol, which is described in more detail at https://dtp.cancer.gov/discovery_development/nci-60/default.htm.
Compounds with GIPRCNT values below 10 were considered active. Activity score was based on GIPRCNT using the following formula: […]
Score is 0 for GIPRCNT values of 100 or above, 50 for GIPRCNT values of 0, and 100 for GIPRCNT values of -100.

Question: With `Cc1cc(C)nc(NC(N)=NCCc2ccccc2)n1` as the compound, how does the growth read?
Answer: The growth was 72% (inactive).

Question: How did the growth turn out when `NC1=NN=C2N(N)C(=O)c3cnn(-c4ccccc4)c3N2c2nc(-c3ccccc3)cc(-c3ccccc3)c21` was run?
Answer: The growth was 104% (inactive).

Question: How did the growth turn out when `c1ccc(-c2nc(Nc3ccc(-c4nc5ccccc5[nH]4)cc3)nc(N3CCOCC3)n2)cc1` was run?
Answer: Its growth is 0.632% (active).

Question: With `Cn1cc(-c2csc(-c3cn(CCN)c4ccccc34)n2)c2cccnc21` as the compound, how does the growth read?
Answer: Its growth is 74.9% (inactive).

Question: With `CC1(n2nnnc2N2CCCN(c3ncccc3N)CC2)CCC1` as the compound, how does the growth read?
Answer: The growth was 98.7% (inactive).

Question: Which growth does the source give for `Fc1ccc2c(c1)c(-c1nc(-c3c[nH]c4ncccc34)cs1)cn2CCCN1CCCCC1` here?
Answer: The growth was 88.3% (inactive).

Question: How did the growth turn out when `COc1cc2[nH]c(C(=O)c3cc(OC)c(OC)c(OC)c3)c(N)c2cc1C#CC1CC1` was run?
Answer: Its growth is 38.4% (inactive).

Question: `COc1cccc(-c2nn(-c3ccccc3)cc2-c2ccnc(NCCNS(=O)(=O)c3cccc(F)c3)c2)c1` was tested. Which growth did it give?
Answer: Its growth is 64.9% (inactive).

Question: How did the growth turn out when `O=C(N/N=C\c1c(O)ccc2ccccc12)C1CC1` was run?
Answer: Its growth is 90.9% (inactive).

Question: Which growth does the source give for `CN(C)c1ccc(C(=O)c2ccc(N(C)C)c(N)c2)cc1N` here?
Answer: Its growth is 75.7% (inactive).

Question: `C[C@H]1[C@H]2C3=CC[C@@H]4[C@@]5(C)C/C(=C/c6ccco6)C(=O)C(C)(C)[C@@H]5CC[C@@]4(C)[C@]3(C)CC[C@@]2(C(=O)N2CCOCC2)CC[C@@H]1C` was tested. Which growth did it give?
Answer: The growth was 96.6% (inactive).

Question: Which growth does the source give for `OCCNc1nc(Nc2ccc(Cl)c(Cl)c2)nc2ccccc12` here?
Answer: The growth was 78.3% (inactive).

Question: Which growth does the source give for `Nc1c(C(=O)Nc2cccc(Cl)c2)sc2ncc(Cl)cc12` here?
Answer: The growth was 88.8% (inactive).

Question: `Nc1nc2c3ccncc3cc(-c3cccc(Cl)c3)c2c2cnccc12` was tested. Which growth did it give?
Answer: Its growth is 61.2% (inactive).

Question: How did the growth turn out when `O=C(O)c1cccc2c1-c1ccc(Cl)cc1C2` was run?
Answer: The growth was 115% (inactive).

Question: With `CN1CCN(c2nc(-c3csc(-c4cccs4)n3)cc3ccccc23)CC1` as the compound, how does the growth read?
Answer: The growth was 87.7% (inactive).

Question: With `COc1ccc(/C=C(\C#N)c2cc3ccccc3n2C(C)=O)cc1` as the compound, how does the growth read?
Answer: The growth was 104% (inactive).

Question: With `COC(=O)C(N)CSC(c1ccccc1)(c1ccccc1)c1ccccc1` (stereo not given) as the compound, how does the growth read?
Answer: Its growth is 33.3% (inactive).

Question: `C=C(C)[C@@H]1CC[C@]2(C=NCCCNCCCCNCCCN)CC[C@]3(C)[C@H](CC[C@@H]4[C@@]5(C)CCCNC(C)(C)[C@@H]5CC[C@]43C)[C@@H]12` was tested. Which growth did it give?
Answer: The growth was 112% (inactive).

Question: How did the growth turn out when `O=C1c2ccccc2C(=Cc2ccccc2)c2ccccc21` was run?
Answer: Its growth is 43.3% (inactive).

Question: Which growth does the source give for `COc1ccc2c(c1)c(-c1nc(-c3c[nH]c4ncccc34)cs1)cn2CCCN1CCCCC1` here?
Answer: The growth was 77.4% (inactive).

Question: Which growth does the source give for `CC(=O)NC1=C(C#N)C(c2ccccc2Cl)c2c(ccc3ccccc23)O1` (stereo not given) here?
Answer: Its growth is 86.3% (inactive).

Question: `O=C(/C=C/c1cccc(O)c1)c1ccccc1O` was tested. Which growth did it give?
Answer: The growth was 99.4% (inactive).

Question: How did the growth turn out when `CN(C)c1ccc(N=C2C=CC(=O)C=C2)cc1` was run?
Answer: The growth was 120% (inactive).

Question: How did the growth turn out when `Fc1ccc2[nH]cc(-c3nc(-c4c[nH]c5ncccc45)cs3)c2c1` was run?
Answer: Its growth is 86.1% (inactive).

Question: For `O=C1C(=O)c2ccccc2C(O)=C1CCCc1ccc(C2CCCCC2)cc1`, which growth is on record?
Answer: The growth was 61.7% (inactive).

Question: `Nc1c(C(=O)Nc2c(Cl)cccc2Cl)sc2nc3c(cc12)CCCC3` was tested. Which growth did it give?
Answer: Its growth is 105% (inactive).

Question: How did the growth turn out when `COc1cc2ncnc(Nc3ccc(Oc4ccnc(C)c4)c(C)c3)c2cc1NC(=O)CC1CCSS1` (stereo not given) was run?
Answer: Its growth is 45.2% (inactive).

Question: `CN(C)c1ccc(-c2ccc(-c3ccc(C(=N)N)c(F)c3)s2)cc1` was tested. Which growth did it give?
Answer: Its growth is -89.2% (active).

Question: With `COc1cc(-c2cc3ncccc3c3nc(OCCN(C)C)c4cccnc4c23)cc(OC)c1OC` as the compound, how does the growth read?
Answer: Its growth is 44.8% (inactive).

Question: Which growth does the source give for `COc1ccc(-c2n[nH]nc2-c2cc3ccccc3s2)cc1O` here?
Answer: Its growth is 38.2% (inactive).

Question: How did the growth turn out when `CC1(C)C(=O)/C(=C\c2cccnc2)C[C@]2(C)[C@H]3CC[C@@H]4[C@@H](C(=O)/C=C/c5ccncc5)CC[C@@]4(C)[C@]3(C)CC[C@@H]12` was run?
Answer: The growth was 18.1% (inactive).

Question: For `Cc1ccc(N(CC(=O)Nc2ccc(S(=O)(=O)NC3CCN(C)CC3)cc2)S(=O)(=O)c2ccc(Cl)cc2)cc1`, which growth is on record?
Answer: Its growth is 91.6% (inactive).

Question: With `Fc1cccc(-c2[nH]nc3nc(Nc4cccnc4)sc23)c1` as the compound, how does the growth read?
Answer: The growth was 86.9% (inactive).

Question: Which growth does the source give for `O=C1NC(=Nc2ccc(S(=O)(=O)Nc3nccs3)cc2)S/C1=C\c1coc2ccccc2c1=O` here?
Answer: The growth was 121% (inactive).

Question: For `O=C(c1ccccc1)C(CN1CCOCC1)c1ccccc1` (stereo not given), which growth is on record?
Answer: The growth was 116% (inactive).

Question: For `COC(=O)[C@]12CC[C@@H](C)[C@H](C)[C@@H]1C1=CC[C@@H]3[C@@]4(C)C[C@@H](O)OC[C@](C)(C=O)C4C(=O)C[C@@]3(C)[C@]1(C)CC2` (stereo not given in full), which growth is on record?
Answer: Its growth is -10.5% (active).

Question: With `CC(C)C[C@@H](NC(=O)[C@@H](Cc1ccccc1)NC(=O)c1cnccn1)B1O[C@H]2[C@H](O)[C@@H](C(=O)NCCCC[C@@H]3NC(=O)[C@@H](Cc4ccccc4)NC(=O)[C@H](CC(=O)O)NC(=O)CNC(=O)[C@H](CCCN=C(N)N)NC3=O)O[C@@H](CN)[C@H]2O1` as the compound, how does the growth read?
Answer: The growth was -19.2% (active).

Question: With `Oc1cccc2ccc(N/N=C/c3cc(CN4CCCCC4)c(O)c4ncccc34)nc12` as the compound, how does the growth read?
Answer: The growth was 36.4% (inactive).

Question: `Cc1c(C)c2c(c(C)c1NC(=O)CCCCCCC(=O)O)CCC(C)(CCCC(C)CCCC(C)CCCC(C)C)O2` (stereo not given) was tested. Which growth did it give?
Answer: The growth was 121% (inactive).

From PubChem BioAssay (NCI)
